Screening results from PubChem.
Neddylation inh: inhibitors of cullin neddylation, primary screen, biochemical, TR-FRET, uHTS, NAE and Ubc12. NEDD8-conjugating enzyme Ubc12 (Homo sapiens) + NEDD8-activating enzyme E1 regulatory …. inhibition, % at 25 µM. hit rate 0.58% among 360,000; in the data active = inhibition above about 36%
Target sequence (P61081 whole entry, looked up): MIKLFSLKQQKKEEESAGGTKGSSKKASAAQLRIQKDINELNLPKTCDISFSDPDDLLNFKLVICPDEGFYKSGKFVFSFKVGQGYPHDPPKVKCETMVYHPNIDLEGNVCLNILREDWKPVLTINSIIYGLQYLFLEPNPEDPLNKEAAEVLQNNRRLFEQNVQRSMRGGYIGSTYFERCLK
Target sequence (Q13564 whole entry, looked up): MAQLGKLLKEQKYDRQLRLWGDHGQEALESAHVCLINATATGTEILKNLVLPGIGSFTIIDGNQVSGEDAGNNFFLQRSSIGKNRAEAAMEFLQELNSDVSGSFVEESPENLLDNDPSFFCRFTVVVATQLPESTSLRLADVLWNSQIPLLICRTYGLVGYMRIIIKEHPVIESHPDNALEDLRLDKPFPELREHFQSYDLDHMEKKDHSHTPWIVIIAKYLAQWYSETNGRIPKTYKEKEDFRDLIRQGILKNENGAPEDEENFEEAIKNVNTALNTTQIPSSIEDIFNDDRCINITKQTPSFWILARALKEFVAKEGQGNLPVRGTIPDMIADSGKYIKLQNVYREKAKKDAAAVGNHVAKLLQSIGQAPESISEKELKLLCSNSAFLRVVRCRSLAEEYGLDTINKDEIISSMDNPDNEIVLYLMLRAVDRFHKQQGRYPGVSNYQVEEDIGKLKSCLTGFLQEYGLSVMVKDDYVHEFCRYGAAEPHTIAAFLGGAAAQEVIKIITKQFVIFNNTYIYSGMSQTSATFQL
GRK2 inh: compounds blocking aptamer binding on GRK2 – biochemical, human GRK2, bead flow cytometry, HTS, primary screen. hit rate 0.59% among 330,000. inhibition of aptamer binding, % at 10 µM. AID 488847, 2010. FAM-aptamer displacement from GRK2;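 active = inhibition of aptamer binding above 40%, roughly 3 SD of noise, on plates passing a quality check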;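 also: median bead fluorescence of bound FAM aptamer so fluorescent compounds give negative values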
HDAC3 inhib: HDAC3 deacetylase inhibitors, primary screen, biochemical, fluorescence, cell-free homogeneous | Histone deacetylase 3 (Homo sapiens), O15379 | recombinant HDAC3, fluorogenic peptide/trypsin coupled | inhibition, % at 8.3 µM | hit rate 0.15% among 320,000 | AID 2718, 2010; in the data active = inhibition above about 26%, passing the limit was not always enough
Cardio protect: cardioprotection against H2O2-induced cell death, primary screen, uHTS, H9c2 cells, ATPLite luminescence; H9c2 cardiomyocytes, H2O2 injury protection, 2 h; protection from H2O2 cell death, % at 20 µM; hit rate 0.63% among 360,000;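 active = compounds giving at least 50% protection of heart cells from peroxide-induced death in the single-dose screen, raw or plate-pattern-corrected value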;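 also: 0% = DMSO wells with peroxide and 100% = DMSO wells without peroxide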
GRK2 inh confirm: GRK2 aptamer-displacing inhibitors, retest, confirmation, biochemical, cherry pick 1, bead flow cytometry; aptamer displacement, % at 10 µM; bead-bound GRK2, FAM-aptamer displacement; hit rate 4% among 2,000; shares compounds with GRK2 inh;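 active = aptamer displacement above 40%, near three times the noise of non-fluorescent compounds, on plates passing quality checks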;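 also: negative values mostly reflect intrinsic compound fluorescence rather than true enhancement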
Aptamer quench 1: quenches fluorescent RNA aptamer, GRK2 hit artifact; fluorescence change (kMESF span), kMESF (test concentration not listed); Fluorescent RNA aptamer beads, quenching, flow cytometry; hits give high values; AID 504521; shares compounds with GRK2 inh; 110 tested, under 10 active;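 active = compounds whose bead fluorescence drops by more than 37 kMESF across the dose range, marking them as dye quenchers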
FAM quench CP1: quenches fluorescent RNA aptamer, GRK2 hit artifact; shares compounds with GRK2 inh; Carboxyfluorescein RNA aptamer on beads, flow cytometry quenching; hits give low values; fluorescence response (% of DMSO), % at 10 µM; 2,000 tested, under 10 active; AID 504580;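 active = compounds that quench the bead-bound fluorescent RNA probe, cutting fluorescence to under half of the solvent control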;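 also: counterscreen run without GRK2 so only probe quenching by compound is measured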
GRK2 CP2: GRK2 aptamer-displacing inhibitors, hit retest, confirmation, biochemical, cherry pick 2, bead flow cytometry | shares compounds with GRK2 inh | bead-bound GRK2, FAM-aptamer displacement | inhibition of aptamer binding, % at 10 µM | 360 tested, under 10 active | AID 504782, 2011;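 active = inhibition of aptamer binding above 40%, about triple the noise seen with nonglowing compounds, on plates passing quality control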;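 also: negative values mostly come from compounds that fluoresce themselves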
FAM quench SP: quenches fluorescent RNA aptamer, GRK2 hit artifact. shares compounds with GRK2 inh. carboxyfluorescein RNA aptamer beads, flow cytometry quenching; hits give low values. fluorescence response vs DMSO, % at 10 µM. 360 tested, under 10 active. AID 588494;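 active = response vs DMSO under 50%, meaning signal dropped by over half, treated as fluorescence quencher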;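 also: labelled aptamer on streptavidin beads without GRK2 as a quench counter-screen; 100% = bead fluorescence of DMSO wells and lower means quenching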
FAM quench DR: quenchers of FAM-labeled RNA aptamer fluorescence, dose response, artefact control for GRK2 aptamer binding project, biochemical, powder set 1, flow cytometry | AID 588496, 2011 | Bead-bound FAM RNA aptamer fluorescence quenching; hits give low values | fluorescence ratio to DMSO, % at 11.1 µM | 35 tested, under 10 active | shares compounds with GRK2 inh;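 active = compounds that dim the fluorescent label, raw bead signal shifting by over 33 units between lowest and highest dose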
* = called active by the depositor. Most compounds without a hit are left out; they make up all but 1.8% or so of the library.

How did CC(=O)c1c(C)[nH]c(C(=O)CN2CCN(S(=O)(=O)c3ccccc3)CC2)c1C do in these assays?
Neddylation inh: -12; GRK2 inh: 0; HDAC3 inhib: 1; Cardio protect: -4

What do the screens show for `COc1ccccc1NCCC(=O)O`?
Neddylation inh: 5; GRK2 inh: 2; Cardio protect: 8

What do the screens show for `CC(CS(=O)(=O)c1ccc2c(c1)NC(=O)CS2)C(=O)NCc1ccccc1Cl` (stereo unspecified)?
Neddylation inh: -17; GRK2 inh: 99*; HDAC3 inhib: 7; Cardio protect: 9; GRK2 inh confirm: 78*; Aptamer quench 1: -3.2; FAM quench CP1: 95; FAM quench DR: 97

How did CCN(CCCNC(=O)Cn1ncc2c([nH]c3ccc(C)cc32)c1=O)c1ccccc1 do in these assays?
Neddylation inh: 12; GRK2 inh: 48*; HDAC3 inhib: -4; Cardio protect: -1; GRK2 inh confirm: -2; FAM quench CP1: 98

What do the screens show for `CCC(=O)Nc1ccc(-c2nnc(-c3ccccc3)o2)cc1`?
GRK2 inh: 0; HDAC3 inhib: -4; Cardio protect: -11

How did O=C(Nn1cnnc1)c1ccc(Cl)cc1[N+](=O)[O-] do in these assays?
Neddylation inh: -5; GRK2 inh: 93*; HDAC3 inhib: -2; Cardio protect: 4; GRK2 inh confirm: -4; FAM quench CP1: 101

What do the screens show for `CC(=O)Nc1ccc(S(=O)(=O)Oc2cccc(N3C(=O)C4CCCCC4C3=O)c2)cc1` (stereo unspecified)?
Neddylation inh: 3; GRK2 inh: 0; HDAC3 inhib: 2; Cardio protect: 1

What do the screens show for `O=C(CCc1nc2ccccc2c(=O)[nH]1)Nc1cccc(S(=O)(=O)N2CCCCC2)c1`?
Neddylation inh: 8; GRK2 inh: 0; HDAC3 inhib: -1; Cardio protect: 26

What do the screens show for `COc1cc(C(=O)NNC(=O)COc2ccc(Cl)cc2)ccc1OCC(=O)N1CCOCC1`?
Neddylation inh: -9; GRK2 inh: 3; HDAC3 inhib: 0; Cardio protect: 2

What do the screens show for `COc1ccc(NC(=O)CCS(=O)(=O)c2ccc(Br)s2)cc1`?
Neddylation inh: -2; GRK2 inh: 87*; HDAC3 inhib: -5; Cardio protect: -1; GRK2 inh confirm: 43*; Aptamer quench 1: -2.3; FAM quench CP1: 95; FAM quench DR: 97

Results for Cc1cc(NC(=O)Nc2ccc3c(ccn3C)c2)sn1 ?
Neddylation inh: 7; GRK2 inh: 0; HDAC3 inhib: 0; Cardio protect: -25; GRK2 inh confirm: 0; FAM quench CP1: 99

Results for O=C(Oc1cccc2c(O)cccc12)c1ccccc1 ?
Neddylation inh: -9; GRK2 inh: 42*; HDAC3 inhib: 16; Cardio protect: -22; GRK2 inh confirm: 4; FAM quench CP1: 102

Results for Cc1nc(C(=O)NCc2ccccc2)sc1C1(C)CC(c2ccccc2)=NO1 (stereo unspecified) ?
Neddylation inh: -17; GRK2 inh: 2; HDAC3 inhib: 7; Cardio protect: -12; GRK2 inh confirm: -1; FAM quench CP1: 101

Results for CCCCCC(=O)N1CC2(CC(c3cccc(NC(=O)[C@@H]4CCC(=O)N4)c3)=NO2)C[C@@H]1C(N)=O (stereo partly specified) ?
Neddylation inh: 3; GRK2 inh: 0; HDAC3 inhib: -3; Cardio protect: 2; GRK2 CP2: -13; FAM quench SP: 100

Results for O=C(CCc1nc2ccccc2c(=O)[nH]1)Nc1ccc(F)c([N+](=O)[O-])c1 ?
Neddylation inh: -28; GRK2 inh: 46*; HDAC3 inhib: 0; Cardio protect: 50*; GRK2 inh confirm: 1; FAM quench CP1: 108

What do the screens show for `COc1cc2c3c(c1OC)C1(C=CC(=O)C=C1)CC3N(C(=O)c1ccccc1)CC2` (stereo unspecified)?
Neddylation inh: 5; GRK2 inh: 70*; HDAC3 inhib: 2; Cardio protect: 18; GRK2 inh confirm: 3; FAM quench CP1: 98

How did CN(CC(=O)Nc1ccc(N2CCOCC2)cc1)C(=O)CCc1ccccc1Cl do in these assays?
Neddylation inh: 4; GRK2 inh: 0; Cardio protect: -1; GRK2 inh confirm: -1; FAM quench CP1: 98

How did Cc1ccc(NC(=O)CCCOc2ccccc2)cc1S(=O)(=O)N1CCOCC1 do in these assays?
Neddylation inh: -3; GRK2 inh: 75*; HDAC3 inhib: 0; Cardio protect: -2; GRK2 inh confirm: 2; FAM quench CP1: 99

What do the screens show for `Cc1ccc(CCNC(=O)CC(C)CC2=NS(=O)(=O)c3ccccc3N2)cc1` (stereo unspecified)?
Neddylation inh: 2; GRK2 inh: 65*; HDAC3 inhib: -4; Cardio protect: 0; GRK2 inh confirm: -3; FAM quench CP1: 95

Results for COc1ccc(C2=NO[C@@H]3C(=O)N(Cc4ccccc4)C(=O)[C@H]23)c(OC)c1 ?
Neddylation inh: -2; GRK2 inh: 0; HDAC3 inhib: 10; Cardio protect: -4

What do the screens show for `Cc1cccc(OCC(=O)N2CCc3ccccc3C2)c1`?
Neddylation inh: -7; GRK2 inh: 3; HDAC3 inhib: -2; Cardio protect: 4

How did Cn1c(N2CCN(C(=O)Nc3ccc(F)cc3)CC2)nc2ccccc21 do in these assays?
Neddylation inh: -2; GRK2 inh: 3; HDAC3 inhib: 2; Cardio protect: -1
